FLuc modulator: firefly luciferase modulation, counter-screen for miR-21 project; actives 6.9% (n = 360,000); P08659; Potency, µM (series often up to 57.5 µM), for inactives: at the highest dose activity change, negative = inhibition, actives largely listed as inhibitors; purified FLuc, Km substrates, luminescence inhibition;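 note: plate controls were vehicle for no effect and reference inhibitor for full effect; nearly all actives have a fitted effect of over 55% in size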
Target sequence (P08659 whole entry, looked up): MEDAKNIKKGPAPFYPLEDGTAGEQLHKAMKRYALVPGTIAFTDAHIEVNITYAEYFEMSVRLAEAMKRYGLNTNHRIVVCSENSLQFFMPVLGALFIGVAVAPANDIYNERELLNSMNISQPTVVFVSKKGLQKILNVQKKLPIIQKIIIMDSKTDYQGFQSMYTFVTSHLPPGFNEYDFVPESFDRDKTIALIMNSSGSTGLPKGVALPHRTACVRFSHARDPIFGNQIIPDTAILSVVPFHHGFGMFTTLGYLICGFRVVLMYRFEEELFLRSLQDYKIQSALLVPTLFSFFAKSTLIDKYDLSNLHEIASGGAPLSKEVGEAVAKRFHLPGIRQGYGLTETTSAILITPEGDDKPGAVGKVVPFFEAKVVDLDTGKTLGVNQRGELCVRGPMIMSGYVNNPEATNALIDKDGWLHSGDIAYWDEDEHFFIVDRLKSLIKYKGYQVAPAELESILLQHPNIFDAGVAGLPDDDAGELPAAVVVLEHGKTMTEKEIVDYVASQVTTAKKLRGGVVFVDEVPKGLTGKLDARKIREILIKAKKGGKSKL
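Biochemical qHTS of compounds, final roughly 60 µM downward over six points, against 10 nM purified firefly luciferase using Km concentrations of substrates (10 uM D-luciferin, 10 uM ATP) in Tris acetate pH 7.5 buffer; luminescence output.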
SMN2 splice enh: SMN2 splice variant enhancement; HEK293 SMN2-luciferase splicing reporter, luminescence, 30-36 h; Potency, µM (series often up to 46.1 µM), for the others: at the top dose activity change, positive = activation, actives largely listed as activators; actives 2.8% (n = 210,000); note: % of control where 0% means no effect; nearly all actives have a fitted effect of over 55% in size
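qHTS luciferase splicing reporter: luminescence rises when SMN2 exon 7 is included in transfected HEK293 cells. Compound exposure lasted 30-36 h at 37C, with 4.5 mM final sodium butyrate as control, followed by a ONE-Glo read.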
ELG1 genotoxic: genotoxicity induction in ELG1-luciferase HEK293T cells. HEK293T ELG1-luciferase reporter, luminescence, 16 h. Potency, µM (doses to about 46 µM), for the others: top-dose activity change, positive = activation, hits mostly activators. actives 1.3% (n = 330,000); note: % of control where 0% means no effect; nearly all actives have a fitted effect of over 60% in size
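HEK293T cells expressing luciferase-tagged ELG1 were treated with compound or DMSO for 16 hr at 37°C. Luciferase activity was then read after 30 min with ONE-Glo at room temperature; rising signal flags genetic stress.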
NPC1 promoter act: activates the NPC1 promoter; Huh7 NPC1 promoter luciferase reporter, 24 h; Potency, µM (top dose mostly 9.22 µM), for the others: at the highest dose activation, most hits filed as activators; actives 2.4% (n = 320,000); note: % of control where 0% means no effect; nearly all actives have a fitted effect of over 60% in size
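NPC1 promoter–luciferase Huh7 cells; 24 h compound; luminescence.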
Rab9 prom act: Rab9 promoter activation; Huh7 Rab9 promoter-luciferase reporter, luminescence, 24 h; Potency, µM (doses to about 9.22 µM), without a hit: top-dose activation, negative = inhibition, hits mostly activators; actives 2.8% (n = 320,000); AID 485297; note: % of control where 0% means no effect; nearly all actives have a fitted effect of over 60% in size
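Luminescence read-out: Huh7 cells stably expressing Rab9-luciferase, treated 24 h with compound at 37 °C, then lysed with luciferase reagent for 10 min at ambient before reading.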
Luc counter: Kinase-Glo luciferase inhibition (counter-screen); Q27757; actives 0.28% (n = 200,000); Potency, µM (highest dose often 38.3 µM), without a hit: at the top dose activity change, negative = inhibition, usual class: inhibitors; Kinase-Glo luciferase, ATP luminescence, 8 min; note: % is set by controls: 0 for no effect and ±100 for the full control effect; nearly all actives have a fitted effect of over 60% in size
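Compounds were added to a substrate mix at pH 7.2 (50 mM imidazole, 10 uM ATP, within the enzyme's linear range), followed by Kinase-Glo detection reagent; luminescence was measured after 8 minutes at ambient temperature.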
Active calls of the source: *; ? = inconclusive; nt = no result shown; ! = not active in a repeat; [ ] = dose if it differs, or a comment. Sampled rows, rich in hits. Any-hit rate of the full collection: about 7.5%. Calls come from the whole dose curve; as a rule, active = well fitted curve in the direction sought with a large enough effect; inconclusive = small, poorly fitted or top-dose-only effect, or another doubt; inactive = no such curve, though single readings can be large; an effect the other way counts as inactive or inconclusive. Potency is the fitted concentration of half-maximal effect.

SMILES	FLuc modulator	SMN2 splice enh	ELG1 genotoxic	NPC1 promoter act	Rab9 prom act	Luc counter
O=C(Nc1cccc(O)c1)c1noc2c1CCc1ccccc1-2	0.48µM*	?	1.2µM*	?	?	14µM*
CCCCN1C(=O)/C(=C2\SC(N3CCCCC3)=NC2=O)c2ccccc21	2.1µM*	?	?	1.4µM*	1.8µM*	-12%
CCc1nc(Nc2ccc(N3CCN(C(C)=O)CC3)cc2)c2oc3ccccc3c2n1	?	nt	-31%	5%	-3%	nt
Cc1ccccc1NC(=O)CN(c1ccc(Cl)cc1Cl)S(=O)(=O)c1ccccc1	1%	0%	nt	nt	nt	nt
CCOC(=O)Cn1nc(C)c(NC(=O)COc2ccc(Cl)cc2C)c1C	-9%	-52%	nt	nt	nt	nt
O=c1[nH]n(-c2ncnc3c2cnn3-c2ccccc2)c(=O)c2ccccc12	13µM*	-3%	0%	-3%	5%	0%
CCOc1ccc(OCC)c(NC(=O)c2cc3ccccn3n2)c1	-15%	nt	nt	nt	nt	nt
O=C(N/N=C/c1cccc2ccccc12)c1cc(C2CC2)[nH]n1	11µM*	nt	2%	17%	17%	nt
O=C(NCc1ccccc1)c1ccc2c(c1)nc1n2CCOC1	-10%	nt	nt	nt	nt	nt
O=S(=O)(Nc1cccc(-c2ccc(N3CCCC3)nn2)c1)c1ccc(F)cc1F	15µM*	nt	nt	nt	nt	nt
Cc1c2cnn(CC(=O)NCCc3ccccc3)c(=O)c2c(C)n1Cc1ccccc1	-12%	2%	nt	nt	nt	nt
Fc1ccccc1-n1ncc2c1ncn1nc(Cc3ccccc3)nc21	6µM*	11µM*	nt	nt	nt	nt
O=C(NNC(=S)NC1CCCCC1)c1cccs1	-12%	-38%	0%	9%	?	1%
NC(=O)NNC1=Nc2cccc3cccc1c23	2%	-4%	-6%	-12%	0%	-3%
CC(CC(=O)Nc1ccc2c(c1)OCCO2)c1ccccc1 (stereo unspecified)	?	11µM*	?	?	?	-3%
CC(C)CN(CCCNC(=O)c1cc(-c2ccc(Br)s2)nc2ccccc12)CC(C)C	0%	-11%	nt	nt	nt	nt
CC(=O)Nc1ccc(NC(=O)CSc2nc3[nH]ncc3c(=O)n2-c2ccccc2)cc1	-1%	nt	1%[9.26 µM]	-3%	4%	nt
c1csc(-c2nc3ccccc3[nH]2)c1	30µM*	13µM*	15%	?	?	-15%
CCOC(=O)c1ccc(OC(=O)c2cn(-c3ccc(C)cc3)c(=O)c3ccccc23)cc1	-1%	nt	nt	nt	nt	nt
O=C(COc1ccccc1F)c1ccc(O)cc1O	?	-5%	13%	12%	7%	-2%
C=CCn1cc(/C=N/Nc2nc3ccccc3[nH]2)c2ccccc21	5.4µM*	30%	10%	1%	-6%	2%
C/C(N=NC(=[SH+])SCc1ccccc1)=C1\C=CC=CN1.[Cl][Cu]	nt	-64%[9.22 µM]	nt	nt	nt	0%[7.66 µM]
COc1ccc(C(=O)N/N=C\c2ccoc2)cc1	19µM*	nt	?	?	26%	nt
Cc1noc(-c2ccc(NCc3ccccc3)c([N+](=O)[O-])c2)n1	-16%	nt	nt	nt	nt	nt
O=C(/C=C/Nc1cccc(C(F)(F)F)c1)c1ccc(Oc2ncccn2)cc1	12µM*	-10%	0%	?	?	-4%
SMILES	FLuc modulator	SMN2 splice enh	ELG1 genotoxic	NPC1 promoter act	Rab9 prom act	Luc counter
C/C(=N\NC(=O)c1cc(Br)ccc1O)c1ccccn1	17µM*	nt	21µM*	?	?	nt
COc1ccc(/C=C/c2ccc3ccccc3[n+]2C)cc1OC	17µM*	nt	?	-4%	-11%	nt
Cc1cc(C(=O)CSc2nnnn2-c2ccc(O)cc2)c(C)n1C	?	19%	1%	21%	10%	1%
CCC(C)NC(=O)Cn1c(COc2ccc(Cl)cc2Cl)nc2ccccc21 (stereo unspecified)	6µM*	22µM*	?	24%	?	-2%
CCc1noc(C)c1C(=O)OCC(=O)NC(=O)c1ccccc1	2%	nt	2%	-3%	-3%	nt
Cc1cc(S(=O)(=O)NCc2ccccc2)ccc1OCC(=O)NCc1ccncc1	15µM*	nt	?	2.8µM*	3.2µM*	nt
CCOc1ccccc1OCC(=O)Nc1cccc(S(=O)(=O)N2CCCCCC2)c1	1%	nt	-1%	7%	0%	nt
CCOc1ccc(NC(=O)Nc2cc(-c3ccccc3)sc2C(=O)OC)cc1	?	-12%	-2%	-2%	-3%	0%
CCOC(=O)c1ccc(NC(=O)Nc2cccc(C)n2)cc1	1%	6%	?	10%	5%	-4%
CCCCOC(=O)Nc1ccc(N2CCCCC2)cc1	3µM*	11µM*	?	2.2µM*	3.2µM*	-1%
Cn1c(-c2nnn(-c3ccc(F)cc3)n2)cc2ccccc21	1.3µM*	nt	5.2µM*	?	4µM*	nt
C/C(=N\NC(=O)c1ccccc1C)c1cccnc1	?	nt	3%	17%	29%	nt
O=C(Nc1cccc(-c2nc3ccccc3s2)c1)c1cc(-n2cnnc2)ccc1Cl	6.7µM*	nt	0%	28%	20%	nt
CCCCOc1ccc(C(=O)N2CCN(CCc3ccncc3)CC2)cc1	-5%	nt	nt	nt	nt	nt
CCC1CN(C(=O)N2CCC(C(=O)Nc3ccccc3F)CC2)c2ccccc2O1 (stereo unspecified)	11µM*!	nt	-3%	-1%	3%	nt
CN(C)c1ccc(/C=C/c2noc(-c3ccccc3O)n2)cc1	0.67µM*	-24%	nt	nt	nt	nt
COc1cc(/C=C2\SC(=Nc3ccccc3OC)NC2=O)ccc1O	?	nt	0%	-24%	0%	nt
C/C(CC(=O)Nc1cc(C)ccn1)=N\NC(=O)c1cccc(C)c1O	?	nt	5.8µM*	-10%	14%	nt
Cc1cc(/C=C2/C(=N)N3C(c4ccccc4)=CSC3=NC2=O)c(C)n1-c1ccccc1	2.4µM*	6%	-1%	16%	12%	-1%
Cc1ccccc1NC(=O)c1ccc(F)c(S(=O)(=O)N(C)C2CCCCC2)c1	-8%	nt	nt	nt	nt	nt
CCOC(=O)c1c(C)[nH]c(C)c1S(=O)(=O)N(C)CC(=O)N1CCN(c2cccc(Cl)c2)CC1	-2%	nt	nt	nt	nt	nt
O=C1NN(c2cccc(Br)c2)C(=O)/C1=C/c1ccc(-c2cc([N+](=O)[O-])ccc2O)o1	?	nt	0%	0%	-2%	nt
N/C(Cc1ccc([N+](=O)[O-])cc1)=N\OC(=O)COc1ccccc1Cl	-20%	-3%	2%	0%	-3%	0%
O=c1[nH]c(SCc2c(Cl)c(Cl)c(Cl)c(Cl)c2Cl)nc(=S)[nH]1	nt	15%[9.22 µM]	nt	nt	nt	-1%[7.66 µM]
O=C(/C=C/c1cccs1)Nc1cccc(NC(=O)/C=C/c2cccs2)n1	1.9µM*	7.1µM*	-3%	?	?	-2%
COC(=O)c1cccc(NC(=O)/C=C/c2ccc([N+](=O)[O-])cc2)c1	2.4µM*	-10%	-4%	8%	2%	-2%

Compound activity as filed in PubChem BioAssay.
